Source: ChEMBL document CHEMBL2218924, “A broad activity screen in support of a chemogenomic map for kinase signalling research and drug discovery” (Biochem J, 2013)

Legend:
[1] = target: T1, Serine/threonine-protein kinase 17A (Homo sapiens) (UniProt Q9UEE5); conditions: at 10 µM
T1 sequence (whole entry): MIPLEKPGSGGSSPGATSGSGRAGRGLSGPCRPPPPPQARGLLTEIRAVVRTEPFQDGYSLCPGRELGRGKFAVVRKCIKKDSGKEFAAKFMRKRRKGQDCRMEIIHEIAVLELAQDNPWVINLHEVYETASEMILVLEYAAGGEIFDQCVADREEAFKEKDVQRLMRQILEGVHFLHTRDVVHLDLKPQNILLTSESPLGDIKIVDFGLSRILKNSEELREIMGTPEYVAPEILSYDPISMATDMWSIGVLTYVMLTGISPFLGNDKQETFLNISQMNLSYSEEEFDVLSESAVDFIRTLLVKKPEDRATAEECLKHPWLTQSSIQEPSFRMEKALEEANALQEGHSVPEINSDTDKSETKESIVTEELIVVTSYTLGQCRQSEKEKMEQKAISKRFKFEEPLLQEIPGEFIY

[2] = target: T2, Dual specificity tyrosine-phosphorylation-regulated kinase 2 (Homo sapiens) (UniProt Q92630); conditions: at 1 µM
T2 sequence (whole entry): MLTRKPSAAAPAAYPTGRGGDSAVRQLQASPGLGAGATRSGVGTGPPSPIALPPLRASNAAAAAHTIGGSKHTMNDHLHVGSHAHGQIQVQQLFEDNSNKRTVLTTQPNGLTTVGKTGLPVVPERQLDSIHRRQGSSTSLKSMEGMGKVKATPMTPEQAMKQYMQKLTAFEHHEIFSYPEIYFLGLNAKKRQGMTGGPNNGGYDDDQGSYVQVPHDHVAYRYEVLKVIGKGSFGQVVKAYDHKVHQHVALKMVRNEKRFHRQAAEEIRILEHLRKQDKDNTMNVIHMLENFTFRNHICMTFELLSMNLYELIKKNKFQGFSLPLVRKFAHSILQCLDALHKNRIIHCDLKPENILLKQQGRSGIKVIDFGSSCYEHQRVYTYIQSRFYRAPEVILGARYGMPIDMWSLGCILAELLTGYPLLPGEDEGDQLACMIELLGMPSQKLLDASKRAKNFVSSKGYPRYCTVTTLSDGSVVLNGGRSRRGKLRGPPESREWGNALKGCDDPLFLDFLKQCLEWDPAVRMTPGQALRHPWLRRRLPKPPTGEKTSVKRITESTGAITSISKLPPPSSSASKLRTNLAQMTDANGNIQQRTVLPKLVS

[3] = target: T2, Dual specificity tyrosine-phosphorylation-regulated kinase 2 (Homo sapiens); conditions: at 10 µM
[4] = target: T3, Ephrin type-A receptor 1 (Homo sapiens) (UniProt P21709); conditions: at 1 µM
T3 sequence (whole entry): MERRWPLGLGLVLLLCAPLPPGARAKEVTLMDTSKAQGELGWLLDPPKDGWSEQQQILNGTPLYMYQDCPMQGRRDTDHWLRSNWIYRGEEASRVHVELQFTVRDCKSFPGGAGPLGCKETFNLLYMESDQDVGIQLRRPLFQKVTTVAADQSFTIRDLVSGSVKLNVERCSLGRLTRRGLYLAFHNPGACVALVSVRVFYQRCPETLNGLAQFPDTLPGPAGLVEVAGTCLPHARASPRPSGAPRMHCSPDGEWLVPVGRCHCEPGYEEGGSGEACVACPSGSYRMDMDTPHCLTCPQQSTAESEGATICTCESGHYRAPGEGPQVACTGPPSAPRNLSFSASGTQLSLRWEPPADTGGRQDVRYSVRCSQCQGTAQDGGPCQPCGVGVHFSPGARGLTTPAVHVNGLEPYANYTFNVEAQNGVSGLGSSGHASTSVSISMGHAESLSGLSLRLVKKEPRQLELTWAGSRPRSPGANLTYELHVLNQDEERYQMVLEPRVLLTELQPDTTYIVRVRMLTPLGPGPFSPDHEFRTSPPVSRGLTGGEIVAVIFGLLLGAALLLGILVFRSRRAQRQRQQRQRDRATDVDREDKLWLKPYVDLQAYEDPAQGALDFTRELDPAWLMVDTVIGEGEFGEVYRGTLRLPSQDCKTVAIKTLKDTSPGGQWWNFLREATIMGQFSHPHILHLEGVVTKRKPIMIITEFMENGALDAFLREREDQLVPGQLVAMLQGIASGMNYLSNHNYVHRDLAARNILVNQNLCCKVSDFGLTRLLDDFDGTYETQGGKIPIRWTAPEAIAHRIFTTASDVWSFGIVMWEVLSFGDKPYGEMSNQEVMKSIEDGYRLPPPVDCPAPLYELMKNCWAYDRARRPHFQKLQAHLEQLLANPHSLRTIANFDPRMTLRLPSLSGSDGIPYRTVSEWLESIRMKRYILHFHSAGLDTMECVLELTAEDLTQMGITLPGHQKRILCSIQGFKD

[5] = target: T3, Ephrin type-A receptor 1 (Homo sapiens); conditions: at 10 µM
[6] = target: Ephrin type-A receptor 2 (Homo sapiens) (UniProt P29317); conditions: at 1 µM
[7] = target: Ephrin type-A receptor 2 (Homo sapiens) (UniProt P29317); conditions: at 10 µM
[8] = target: T4, Ephrin type-A receptor 3 (Homo sapiens) (UniProt P29320); conditions: at 1 µM
T4 sequence (whole entry): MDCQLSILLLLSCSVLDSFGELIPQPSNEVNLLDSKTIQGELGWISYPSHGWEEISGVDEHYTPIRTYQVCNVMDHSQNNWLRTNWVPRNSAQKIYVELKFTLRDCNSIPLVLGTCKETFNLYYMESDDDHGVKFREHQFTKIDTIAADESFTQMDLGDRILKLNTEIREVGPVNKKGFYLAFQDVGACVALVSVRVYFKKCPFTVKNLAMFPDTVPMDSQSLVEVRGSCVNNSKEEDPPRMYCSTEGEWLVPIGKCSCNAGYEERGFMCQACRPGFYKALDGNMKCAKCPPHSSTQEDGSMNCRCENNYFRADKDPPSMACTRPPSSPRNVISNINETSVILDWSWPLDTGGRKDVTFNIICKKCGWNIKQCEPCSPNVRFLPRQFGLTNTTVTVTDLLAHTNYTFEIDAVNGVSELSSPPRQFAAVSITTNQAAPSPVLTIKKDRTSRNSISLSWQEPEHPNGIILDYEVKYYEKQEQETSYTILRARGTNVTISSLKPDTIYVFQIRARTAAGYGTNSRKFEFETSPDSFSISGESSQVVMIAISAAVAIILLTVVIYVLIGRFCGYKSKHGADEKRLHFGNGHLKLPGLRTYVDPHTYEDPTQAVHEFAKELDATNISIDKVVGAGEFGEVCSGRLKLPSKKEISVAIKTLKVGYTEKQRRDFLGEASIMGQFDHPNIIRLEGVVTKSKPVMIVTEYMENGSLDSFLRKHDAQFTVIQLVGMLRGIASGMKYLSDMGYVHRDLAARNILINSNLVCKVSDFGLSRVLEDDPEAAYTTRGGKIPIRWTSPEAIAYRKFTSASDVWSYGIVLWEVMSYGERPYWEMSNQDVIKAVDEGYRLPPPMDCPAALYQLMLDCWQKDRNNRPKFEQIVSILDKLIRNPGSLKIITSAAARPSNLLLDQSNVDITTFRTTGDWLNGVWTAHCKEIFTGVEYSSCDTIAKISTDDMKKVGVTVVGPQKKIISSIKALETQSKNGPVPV

[9] = target: T4, Ephrin type-A receptor 3 (Homo sapiens); conditions: at 10 µM
[10] = target: Ephrin type-A receptor 4 (Homo sapiens) (UniProt P54764); conditions: at 1 µM
[11] = target: Ephrin type-A receptor 4 (Homo sapiens) (UniProt P54764); conditions: at 10 µM
[12] = target: Ephrin type-A receptor 5 (Homo sapiens) (UniProt P54756); conditions: at 1 µM
[13] = target: Ephrin type-A receptor 5 (Homo sapiens) (UniProt P54756); conditions: at 10 µM
[14] = target: Ephrin type-A receptor 7 (Homo sapiens) (UniProt Q15375); conditions: at 1 µM
[15] = target: Ephrin type-A receptor 7 (Homo sapiens) (UniProt Q15375); conditions: at 10 µM
[16] = target: T5, Ephrin type-A receptor 8 (Homo sapiens) (UniProt P29322); conditions: at 1 µM
T5 sequence (whole entry): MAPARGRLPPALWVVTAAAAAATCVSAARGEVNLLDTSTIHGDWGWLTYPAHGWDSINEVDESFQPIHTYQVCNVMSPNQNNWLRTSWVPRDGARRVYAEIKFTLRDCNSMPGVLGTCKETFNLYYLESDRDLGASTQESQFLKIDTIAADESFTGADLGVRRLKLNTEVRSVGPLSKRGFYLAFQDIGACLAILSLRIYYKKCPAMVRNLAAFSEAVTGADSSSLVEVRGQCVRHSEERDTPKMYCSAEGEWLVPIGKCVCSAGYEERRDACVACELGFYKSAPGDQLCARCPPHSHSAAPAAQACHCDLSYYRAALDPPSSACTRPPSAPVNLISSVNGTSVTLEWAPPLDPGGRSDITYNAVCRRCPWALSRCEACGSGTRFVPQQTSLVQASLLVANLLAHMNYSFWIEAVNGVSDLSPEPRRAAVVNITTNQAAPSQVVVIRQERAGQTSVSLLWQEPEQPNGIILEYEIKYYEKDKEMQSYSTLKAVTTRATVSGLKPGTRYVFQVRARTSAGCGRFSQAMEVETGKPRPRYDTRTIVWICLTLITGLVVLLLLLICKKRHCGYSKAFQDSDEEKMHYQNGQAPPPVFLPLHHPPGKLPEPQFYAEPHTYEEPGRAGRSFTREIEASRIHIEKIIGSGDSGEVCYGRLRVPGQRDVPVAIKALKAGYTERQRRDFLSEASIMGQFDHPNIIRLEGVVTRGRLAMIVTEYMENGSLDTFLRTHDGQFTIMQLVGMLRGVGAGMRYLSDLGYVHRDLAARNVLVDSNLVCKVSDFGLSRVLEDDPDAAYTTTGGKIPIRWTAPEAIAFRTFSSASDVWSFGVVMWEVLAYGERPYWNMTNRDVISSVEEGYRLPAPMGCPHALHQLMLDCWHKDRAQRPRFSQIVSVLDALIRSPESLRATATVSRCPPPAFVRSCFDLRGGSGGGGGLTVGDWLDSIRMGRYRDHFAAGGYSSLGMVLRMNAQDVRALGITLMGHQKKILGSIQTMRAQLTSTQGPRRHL

[17] = target: T5, Ephrin type-A receptor 8 (Homo sapiens); conditions: at 10 µM
[18] = target: T6, Ephrin type-B receptor 1 (Homo sapiens) (UniProt P54762); conditions: at 1 µM
T6 sequence (whole entry): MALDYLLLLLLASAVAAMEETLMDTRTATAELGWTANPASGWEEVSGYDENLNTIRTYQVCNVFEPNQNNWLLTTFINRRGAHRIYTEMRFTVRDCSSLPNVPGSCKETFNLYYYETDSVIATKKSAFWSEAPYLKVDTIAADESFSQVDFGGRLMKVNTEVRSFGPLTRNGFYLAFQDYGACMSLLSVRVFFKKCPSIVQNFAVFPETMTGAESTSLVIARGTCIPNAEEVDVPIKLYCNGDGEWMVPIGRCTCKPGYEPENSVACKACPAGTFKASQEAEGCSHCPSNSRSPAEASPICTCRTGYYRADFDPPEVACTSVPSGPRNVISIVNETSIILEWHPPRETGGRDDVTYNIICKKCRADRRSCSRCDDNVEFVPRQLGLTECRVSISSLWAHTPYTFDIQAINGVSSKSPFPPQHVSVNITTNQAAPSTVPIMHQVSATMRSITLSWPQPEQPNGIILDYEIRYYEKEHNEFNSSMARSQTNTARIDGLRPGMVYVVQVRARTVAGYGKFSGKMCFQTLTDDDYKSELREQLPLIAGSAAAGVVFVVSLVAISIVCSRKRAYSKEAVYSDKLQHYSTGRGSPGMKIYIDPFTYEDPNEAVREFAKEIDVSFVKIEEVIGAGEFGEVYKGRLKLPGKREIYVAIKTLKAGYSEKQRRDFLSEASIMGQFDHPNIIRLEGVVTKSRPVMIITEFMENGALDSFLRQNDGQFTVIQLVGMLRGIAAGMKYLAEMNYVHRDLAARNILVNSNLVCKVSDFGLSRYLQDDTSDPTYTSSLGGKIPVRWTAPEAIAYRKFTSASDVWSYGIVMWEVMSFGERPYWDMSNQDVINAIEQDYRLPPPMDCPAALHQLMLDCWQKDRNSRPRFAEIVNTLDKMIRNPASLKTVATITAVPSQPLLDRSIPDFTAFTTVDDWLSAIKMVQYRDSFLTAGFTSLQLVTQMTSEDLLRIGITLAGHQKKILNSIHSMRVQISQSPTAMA

Chain of Ephrin type-A receptor 7 (Homo sapiens) (Q15375 28-998 limits assumed): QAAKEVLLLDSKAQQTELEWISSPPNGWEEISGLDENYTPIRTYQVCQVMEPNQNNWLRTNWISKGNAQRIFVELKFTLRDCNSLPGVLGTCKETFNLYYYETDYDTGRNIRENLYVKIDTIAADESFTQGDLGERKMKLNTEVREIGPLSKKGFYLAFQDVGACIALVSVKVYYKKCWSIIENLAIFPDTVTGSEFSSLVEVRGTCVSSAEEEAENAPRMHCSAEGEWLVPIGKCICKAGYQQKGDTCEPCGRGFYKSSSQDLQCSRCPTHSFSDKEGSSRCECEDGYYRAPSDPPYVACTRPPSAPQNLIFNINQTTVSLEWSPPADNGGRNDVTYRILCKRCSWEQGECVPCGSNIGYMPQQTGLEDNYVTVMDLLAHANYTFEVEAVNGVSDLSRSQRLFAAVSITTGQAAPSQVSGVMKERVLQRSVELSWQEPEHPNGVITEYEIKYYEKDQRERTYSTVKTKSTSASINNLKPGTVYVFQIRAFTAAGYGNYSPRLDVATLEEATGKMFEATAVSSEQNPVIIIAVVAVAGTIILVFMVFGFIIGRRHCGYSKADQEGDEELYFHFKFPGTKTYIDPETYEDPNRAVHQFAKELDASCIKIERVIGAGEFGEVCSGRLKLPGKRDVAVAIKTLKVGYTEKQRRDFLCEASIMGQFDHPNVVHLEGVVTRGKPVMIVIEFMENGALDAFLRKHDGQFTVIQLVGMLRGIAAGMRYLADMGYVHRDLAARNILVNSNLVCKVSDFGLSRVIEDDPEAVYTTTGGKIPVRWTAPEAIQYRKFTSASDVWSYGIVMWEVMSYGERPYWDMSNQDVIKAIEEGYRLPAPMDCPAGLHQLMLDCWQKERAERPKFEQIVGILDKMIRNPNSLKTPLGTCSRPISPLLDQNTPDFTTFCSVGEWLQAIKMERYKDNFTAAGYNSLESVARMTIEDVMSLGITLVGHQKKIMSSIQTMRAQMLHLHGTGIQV
Chain of Ephrin type-A receptor 5 (Homo sapiens) (P54756 whole entry): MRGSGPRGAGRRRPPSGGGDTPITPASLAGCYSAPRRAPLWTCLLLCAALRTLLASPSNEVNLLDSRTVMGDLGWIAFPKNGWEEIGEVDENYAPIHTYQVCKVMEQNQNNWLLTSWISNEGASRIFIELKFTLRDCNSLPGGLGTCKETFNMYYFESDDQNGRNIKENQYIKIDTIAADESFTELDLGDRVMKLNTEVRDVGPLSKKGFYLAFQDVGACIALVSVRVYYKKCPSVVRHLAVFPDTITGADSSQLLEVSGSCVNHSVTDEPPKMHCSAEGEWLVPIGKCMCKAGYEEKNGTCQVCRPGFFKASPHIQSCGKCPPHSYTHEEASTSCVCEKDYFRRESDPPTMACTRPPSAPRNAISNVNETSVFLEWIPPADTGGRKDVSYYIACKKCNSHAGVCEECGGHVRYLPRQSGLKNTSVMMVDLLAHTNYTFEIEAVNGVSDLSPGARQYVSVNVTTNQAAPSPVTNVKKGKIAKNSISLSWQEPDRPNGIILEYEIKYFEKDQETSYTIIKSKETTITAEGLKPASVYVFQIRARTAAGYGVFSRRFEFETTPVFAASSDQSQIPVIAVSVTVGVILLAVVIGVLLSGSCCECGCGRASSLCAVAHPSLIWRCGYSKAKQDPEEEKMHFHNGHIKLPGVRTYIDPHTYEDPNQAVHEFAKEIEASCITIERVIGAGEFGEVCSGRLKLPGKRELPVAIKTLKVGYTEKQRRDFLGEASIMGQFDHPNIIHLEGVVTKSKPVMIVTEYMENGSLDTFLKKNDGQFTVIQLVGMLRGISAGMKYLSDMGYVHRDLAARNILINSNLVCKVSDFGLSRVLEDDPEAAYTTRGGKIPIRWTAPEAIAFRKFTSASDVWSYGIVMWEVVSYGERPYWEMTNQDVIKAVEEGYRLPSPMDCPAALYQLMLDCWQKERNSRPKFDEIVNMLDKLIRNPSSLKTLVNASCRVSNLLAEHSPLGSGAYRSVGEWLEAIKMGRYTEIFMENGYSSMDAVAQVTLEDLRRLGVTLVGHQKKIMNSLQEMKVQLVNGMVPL
Chain of Ephrin type-A receptor 2 (Homo sapiens) (P29317 whole entry): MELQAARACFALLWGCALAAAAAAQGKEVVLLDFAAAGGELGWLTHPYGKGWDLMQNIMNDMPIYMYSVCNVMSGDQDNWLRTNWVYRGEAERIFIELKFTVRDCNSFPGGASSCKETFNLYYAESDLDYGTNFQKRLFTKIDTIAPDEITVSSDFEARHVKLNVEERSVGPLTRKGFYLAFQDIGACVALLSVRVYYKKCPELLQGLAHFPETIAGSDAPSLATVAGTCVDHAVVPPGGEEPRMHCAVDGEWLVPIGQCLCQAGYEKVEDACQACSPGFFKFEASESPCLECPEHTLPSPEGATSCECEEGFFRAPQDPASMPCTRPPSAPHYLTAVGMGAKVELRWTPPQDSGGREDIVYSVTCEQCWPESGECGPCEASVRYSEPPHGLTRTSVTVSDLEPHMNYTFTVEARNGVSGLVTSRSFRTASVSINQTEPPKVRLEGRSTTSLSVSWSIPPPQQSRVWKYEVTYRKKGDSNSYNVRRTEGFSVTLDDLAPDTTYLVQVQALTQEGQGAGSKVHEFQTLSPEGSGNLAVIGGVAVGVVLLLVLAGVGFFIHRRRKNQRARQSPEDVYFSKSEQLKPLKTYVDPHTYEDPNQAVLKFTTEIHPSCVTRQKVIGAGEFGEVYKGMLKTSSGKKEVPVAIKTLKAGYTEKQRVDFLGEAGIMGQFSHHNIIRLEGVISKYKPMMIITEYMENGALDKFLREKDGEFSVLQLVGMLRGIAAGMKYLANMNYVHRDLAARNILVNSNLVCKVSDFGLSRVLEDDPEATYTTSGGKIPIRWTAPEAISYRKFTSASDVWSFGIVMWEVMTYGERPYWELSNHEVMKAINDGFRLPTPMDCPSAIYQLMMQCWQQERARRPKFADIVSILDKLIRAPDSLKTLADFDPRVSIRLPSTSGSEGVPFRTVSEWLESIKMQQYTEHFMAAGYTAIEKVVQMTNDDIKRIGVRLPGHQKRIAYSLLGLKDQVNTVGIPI
Chain of Ephrin type-A receptor 4 (Homo sapiens) (P54764 whole entry): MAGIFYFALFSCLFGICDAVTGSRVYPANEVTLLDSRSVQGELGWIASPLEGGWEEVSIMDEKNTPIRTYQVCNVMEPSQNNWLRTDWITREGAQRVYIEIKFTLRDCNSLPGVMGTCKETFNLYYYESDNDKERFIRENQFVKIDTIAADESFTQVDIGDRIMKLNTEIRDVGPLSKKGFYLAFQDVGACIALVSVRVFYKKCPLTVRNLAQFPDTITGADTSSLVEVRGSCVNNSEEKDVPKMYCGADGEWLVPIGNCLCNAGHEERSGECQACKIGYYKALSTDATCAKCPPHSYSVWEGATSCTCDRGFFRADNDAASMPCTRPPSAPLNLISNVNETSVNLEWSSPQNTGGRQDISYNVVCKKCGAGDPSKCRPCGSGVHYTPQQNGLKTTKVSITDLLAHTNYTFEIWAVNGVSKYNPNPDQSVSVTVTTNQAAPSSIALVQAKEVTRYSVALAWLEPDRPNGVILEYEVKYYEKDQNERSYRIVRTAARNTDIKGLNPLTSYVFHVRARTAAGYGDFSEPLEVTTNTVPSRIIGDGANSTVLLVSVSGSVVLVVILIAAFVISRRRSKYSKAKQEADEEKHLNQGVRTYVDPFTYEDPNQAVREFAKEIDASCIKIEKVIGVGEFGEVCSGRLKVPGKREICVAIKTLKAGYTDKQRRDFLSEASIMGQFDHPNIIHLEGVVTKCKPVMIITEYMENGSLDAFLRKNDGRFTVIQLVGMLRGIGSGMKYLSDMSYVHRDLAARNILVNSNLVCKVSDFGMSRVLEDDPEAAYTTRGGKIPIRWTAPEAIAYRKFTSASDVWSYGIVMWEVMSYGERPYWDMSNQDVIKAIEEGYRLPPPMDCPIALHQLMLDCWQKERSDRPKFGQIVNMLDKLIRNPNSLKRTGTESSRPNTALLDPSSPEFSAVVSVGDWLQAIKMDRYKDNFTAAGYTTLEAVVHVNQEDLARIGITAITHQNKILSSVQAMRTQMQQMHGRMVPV

| Structure (SMILES) | residual activity [1] | residual activity [2] | residual activity [3] | residual activity [4] | residual activity [5] | residual activity [6] | residual activity [7] | residual activity [8] | residual activity [9] | residual activity [10] | residual activity [11] | residual activity [12] | residual activity [13] | residual activity [14] | residual activity [15] | residual activity [16] | residual activity [17] | residual activity [18] |
| --- | --- | --- | --- | --- | --- | --- | --- | --- | --- | --- | --- | --- | --- | --- | --- | --- | --- | --- |
| Cc1nc2cc3nc(-c4cccs4)cnc3cc2n1C | 14% | 108% | 87% | 111% | 121% | 110% | 105% | 127% | 94% | 115% | 96% | 107% | 114% | 104% | 90% | 111% | 96% | 103% |
| Cc1cccc(-c2[nH]c(C(C)(C)C)nc2-c2ccc3c(c2)OCO3)n1 |  | 94% | 104% | 90% | 106% |  |  |  | 96% |  |  |  |  | 98% | 94% | 99% | 105% |  |
| CC(=O)c1ccc(N2CCOCC2)cc1O |  | 108% | 92% | 94% | 110% | 102% |  | 107% | 94% |  | 104% |  | 101% | 101% | 90% | 100% | 93% | 93% |
| CN(C)CCCn1cc(C2=C(c3c[nH]c4ccccc34)C(=O)NC2=O)c2ccccc21 | 46% |  |  |  | 37% | 102% | 68% | 109% | 82% |  | 82% | 123% | 103% | 108% | 87% | 120% | 106% |  |
| c1ccc(-c2n[nH]cc2-c2ccnc3ccccc23)nc1 |  | 89% | 104% | 90% | 90% | 102% | 95% | 99% | 78% |  | 103% | 109% | 103% | 94% | 91% | 95% | 97% | 104% |
| N#CCCc1ccc2c(c1)-c1[nH]c3ccc([N+](=O)[O-])cc3c1CC(=O)N2 | 3% | 28% | 12% |  |  |  |  | 77% | 43% |  |  |  |  | 79% | 56% | 77% | 69% |  |
